The entries come from a sample that favours hits as a whole.
BL2 CD40 inh – CD40 pathway inhibition in BL2 cells; BL2 NF-kB luciferase reporter, CD40L-induced, 4 h; inhibition, % at 10 µM; 0.94% of 83,000 active; AID 1053188;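 active = mean inhibition of at least 50% with a set share of replicates also reaching that level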;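 note: 0% = neutral control wells and 100% = IKK inhibitor VII at 50 µM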
Starred values were filed as active, the others as inactive; [ ] = remark or other dose.

SMILES	BL2 CD40 inh
C[C@H]1CN([C@@H](C)CO)C(=O)c2c(c3ccccc3n2C)-c2ccccc2CO[C@H]1CN(C)S(=O)(=O)c1ccccc1F	-4
CCCCC[C@H](O)/C=C/[C@@H]1[C@@H](C/C=C\CCCC(=O)O)[C@@H](O)C[C@H]1O	-3
CCCNC(=O)N1[C@H](CO)[C@H](c2ccc(-c3ccccc3)cc2)[C@@H]1CNC(C)=O	14[25 µM]
CC(C)Sc1nc2c(c(=O)n(C)c(=O)n2C)n1C	11
N#Cc1ccc(-c2ccc([C@@H]3[C@H]4CNCC(=O)N4[C@H]3CO)cc2)cc1	-12[25 µM]
O=C1NC2c3c(I)sc(I)c3C(=O)C2O1 (stereo not drawn)	101*
N#C[C@H]1[C@H](c2ccccc2-c2ccc(F)cc2)[C@H](CO)N1C(=O)NC1CCCCC1	13[25 µM]
O=C(c1ccccc1)N1CCN(C2CCCCCC2)CC1	-3
O=C(CCN1CCC(c2ccccc2)C1)c1ccccc1 (stereo not drawn)	5
O=C(N/N=C/c1ccc[nH]1)c1ccc(O)cc1	-39
Cc1cnc(NC(=O)c2ccc(OCC3CCCO3)cc2)s1 (stereo not drawn)	80*
O=C(c1ccccc1F)N1C[C@@H]2[C@H](c3ccccc31)[C@@H](CO)N2C(=O)c1ccncc1	2
COc1cccc(C(=O)Nc2ccc3c(c2)OC[C@@H](C)N(C(=O)C2CCC2)C[C@@H](C)[C@H](OC)CN(C)C3=O)c1	5
CN1C(=O)c2cc(NC(=O)C3CCCC3)ccc2OC[C@@H]2O[C@H](CC(=O)NCCc3ccncc3)CC[C@H]21	0
CCC(=O)N1[C@H](CN(C)C(C)=O)[C@@H](c2ccc(-c3cccnc3)cc2)[C@@H]1CO	-39
C[C@@H]1CN([C@H](C)CO)C(=O)Cc2cc(NS(=O)(=O)c3ccccc3)ccc2O[C@H]1CN(C)Cc1ccc(Cl)c(Cl)c1	42
CC(C)Cc1nnc(NC(=O)c2cc3c(s2)CCC3)s1	-36
COCC(=O)Nc1ccc2c(c1)C(=O)N(C)C[C@H](OC)[C@H](C)CN(C(=O)c1ccncc1)[C@H](C)CO2	0[25 µM]
O=C(CCS(=O)(=O)c1ccccc1)N(CCCN1CCOCC1)c1nc2ccccc2s1	96*
C[C@H](CO)N1C[C@H](C)[C@@H](CN(C)S(=O)(=O)c2ccccc2)Oc2ccc(NC(=O)Nc3ccccc3)cc2C1=O	1
O=C(COc1ccc2c(c1)CCC2)Nc1ccccn1	90*
CN(C)CC(=O)N1[C@H](C#N)[C@H](c2ccccc2-c2cccc(C(=O)N(C)C)c2)[C@H]1CO	-5[25 µM]
C[C@@H]1C(=O)N[C@H](c2ccccc2)CC=CC[C@H](C)Oc2ccccc2C(=O)N1C (mixture of isomers)	3[25 µM]
COc1ccc2c3c(n(C)c2c1)[C@H](CO)N(C(=O)Nc1ccc(F)cc1)CC31CCN(S(=O)(=O)c2cccc(C)c2)CC1	44[25 µM]
O=S(=O)(c1ccc(F)cc1)N1CC[C@@H]2[C@H](CO)Nc3ccc(C#CC4CC4)cc3[C@@H]21	1
SMILES	BL2 CD40 inh
O=C1CNC[C@@H]2[C@@H](c3ccc(C#Cc4cccnc4)cc3)[C@@H](CO)N12	-5[25 µM]
O=C(Nc1nc2ccccc2s1)c1ccc(F)cc1	-80
COc1cccc(C=NNC(=O)c2ccncc2)c1O	-38
N#C[C@@H]1N[C@H](CO)[C@@H]1c1ccc(C#Cc2ccccc2F)cc1	-43[25 µM]
c1ccc(-c2noc(-c3ccno3)n2)nc1	-25
CNC[C@@H]1Oc2ccc(NC(C)=O)cc2C(=O)N(C)C[C@H]1C	-2
Cc1nc2c(=O)n(C)c(=O)n(C)c2nc1Cl	105*
CC=Cc1ccc2n(c1=O)C[C@@H]1[C@@H](CO)[C@H](C(=O)NCC3CC3)N(C(=O)C3CCOCC3)[C@H]21 (mixture of isomers)	13[25 µM]
CC(=O)NCCc1ccc(C(=O)COC(=O)c2cccs2)cc1	77*
CC1CCC(NC(=O)COC(=O)CSc2ccc(C(N)=O)cc2[N+](=O)[O-])CC1 (stereo not drawn)	6
O=C(Cc1ccncc1)Nc1ccc2c(c1)[C@H]1C[C@H](CC(=O)N3CCc4ccccc4C3)O[C@@H](CO)[C@H]1O2	1[25 µM]
N#C[C@@H]1[C@@H](c2ccccc2C2=CCCC2)[C@@H](CO)N1C(=O)NC1CCCCC1	7[25 µM]
COCCNC(=O)C[C@H]1C[C@H]2c3cc(NC(=O)NC4CCCCC4)ccc3O[C@H]2[C@@H](CO)O1	1
CCOc1ccc(OCc2cccc(C(=O)N3CCOCC3)c2)cc1	90*
CCc1cnc(N2[C@H](C#N)[C@H](c3ccc(C#CCC4CCCC4)cc3)[C@H]2CO)s1	5[25 µM]
COc1ccccc1NC(c1cccnc1)c1ccc2cccnc2c1O (stereo not drawn)	49*
